Only some compounds are listed: those with a hit (about 2.8% of all), similar ones and a draw of the others.
Pol eta inh-1 – DNA polymerase eta (human) inhibition; Q9Y253; recombinant Pol eta, fluorescent DNA replication assay; Potency, µM (titrated, usually from 114 µM), for inactives: at the highest dose activity change, negative = inhibition, hits mostly inhibitors; 1.2% of 390,000 active; AID 588591; also: potency is read from the fitted curve at half-maximal effect; % is scaled to controls: 0 for no effect and ±100 for the full control effect
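Pol eta at 10 nM preincubated with compounds 15 min at room temperature; reaction started with fluorescent substrate (50 nM final) and read kinetically at 0 and 10 min.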
POLI inh – inhibitors of human DNA polymerase iota; 1% of 390,000 active; Q9UNA4; Pol iota fluorescent replication assay, 10 min; Potency, µM (top dose mostly 115 µM), without a hit: top-dose activity, negative = inhibition, most hits filed as inhibitors; also: potency is read from the fitted curve at half-maximal effect
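Pol iota at 10 nM preincubated 15 min with compounds at room temperature; reaction started with fluorescent substrate, 50 nM final. Fluorescence read kinetically at 0 and 10 min; buffer-only wells as negative control.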
Pol kappa inh-1 – inhibitors of human DNA polymerase kappa | Q9UBT6 | purified Pol kappa, fluorescent DNA synthesis assay, 10 min | Potency, µM (doses to about 107 µM), for inactives: top-dose activity, negative = inhibition, most hits filed as inhibitors | 0.53% of 400,000 active | AID 588579; also: potency is read from the fitted curve at half-maximal effect; % is scaled to controls: 0 for no effect and ±100 for the full control effect
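Pol kappa 10 nM + cpd, 15 min RT; start w/ substrate 50 nM final; fluorescence kinetic read, 0 and 10 min. Neg ctrl: buffer, no enzyme.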
WRN helicase inh-1 – blocks human WRN helicase. Q14191. WRN helicase unwinding, fluorescent forked duplex, kinetic. Potency, µM (titrated, usually from 114 µM), inactives show at the highest dose activity change, negative = inhibition, usual class: inhibitors. 0.46% of 360,000 active. AID 651768; also: potency is read from the fitted curve at half-maximal effect; % is scaled to controls: 0 for no effect and ±100 for the full control effect; nearly all actives have a fitted effect of over 55% in size
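Primary qHTS, 1536-well format. 20 nM WRN + compound, 15 min RT; start with 100 nM forked fluorophore/quencher duplex, 2 mM ATP (final); kinetic read ex 525/em 598 nm.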
POLB inh – inhibitors of human DNA polymerase beta. P06746. Pol beta primer extension/strand displacement, fluorescence kinetic. Potency, µM (doses to about 114 µM), for the others: at the top dose activity change, negative = inhibition, actives largely listed as inhibitors. 1.3% of 340,000 active; also: potency is read from the fitted curve at half-maximal effect; % is scaled to controls: 0 for no effect and ±100 for the full control effect
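Pol beta (10 nM) was preincubated with compound for 15 min at room temperature. The reaction was then started with 50 nM substrate and read immediately and after a further 10 min at room temperature.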
PI5P4K alpha inh – PI5P4K alpha (human) kinase inhibition; P48426; PI5P4Kalpha enzyme, ADP-Glo luminescence, 60 min; hits give low values; max response, %; 1.2% of 330,000 active; active = max response of -50% or lower; inconclusive = between -30% and -50%; inactive = -30% or higher; also: value at the top dose of about 77 µM; % is scaled to controls: 0 for no effect and ±100 for the full control effect
Target sequence (P48426 whole entry, looked up): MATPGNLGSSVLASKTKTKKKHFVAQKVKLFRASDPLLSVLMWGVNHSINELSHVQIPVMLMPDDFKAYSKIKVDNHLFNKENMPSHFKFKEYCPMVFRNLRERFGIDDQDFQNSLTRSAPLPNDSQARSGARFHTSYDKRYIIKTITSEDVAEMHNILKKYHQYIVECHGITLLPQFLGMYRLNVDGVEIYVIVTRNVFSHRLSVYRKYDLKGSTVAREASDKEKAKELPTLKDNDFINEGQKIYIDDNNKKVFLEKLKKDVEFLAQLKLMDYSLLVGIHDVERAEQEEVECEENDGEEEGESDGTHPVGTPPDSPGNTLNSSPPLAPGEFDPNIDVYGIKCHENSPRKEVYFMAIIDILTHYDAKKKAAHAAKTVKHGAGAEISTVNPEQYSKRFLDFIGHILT
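Single end-point luminescence (ADP-Glo) quantified ADP from PI5P4Kalpha turnover; ATP 5 microM final, 1 h at RT, 0.1% CHAPS and 0.28 mM EGTA in HEPES pH 7.4.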
Pol kappa inh-2 – Pol kappa (human) inhibition, cherry-pick confirmation | Potency, µM, hits mostly inhibitors | purified Pol-kappa, fluorescent strand-displacement substrate | 76% of 920 active | AID 720501 | shares compounds with Pol eta inh-1; also: potency is read from the fitted curve at half-maximal effect
Pol eta inh-2 – Pol eta (human) inhibition, cherry-pick confirmation; Pol eta primer extension, TAMRA/BHQ fluorescence, 10 min; shares compounds with Pol eta inh-1; 64% of 2,600 active; Potency, µM, most hits filed as inhibitors; also: potency is read from the fitted curve at half-maximal effect
WRN helicase inh-2 – WRN helicase inhibition, cherry-pick retest; WRN helicase DNA unwinding, fluorescence kinetic; 63% of 610 active; Potency, µM (doses to about 57.1 µM), without a hit: top-dose activity, negative = inhibition, hits mostly inhibitors; shares compounds with WRN helicase inh-1; AID 720497; also: potency is read from the fitted curve at half-maximal effect; nearly all actives have a fitted effect of over 65% in size
TO displacement – counter-screen for WRN helicase inhibitors: DNA binding. shares compounds with WRN helicase inh-1. thiazole orange DNA binding displacement, fluorescence. Potency, µM (series often up to 57.1 µM), for the others: top-dose activity change, negative = inhibition, hits mostly inhibitors. 10% of 610 active. AID 720499;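 also: drop in dye fluorescence marks compound binding to DNA; potency is read from the fitted curve at half-maximal effect; % is scaled to controls: 0 for no effect and ±100 for the full control effect; nearly all actives have a fitted effect of over 60% in size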
BLM helicase inh – counter-screen for WRN helicase inhibitors: human BLM helicase inhibition; AID 720503; Recombinant BLM helicase DNA unwinding, red fluorescence; Potency, µM (top dose mostly 57.1 µM), for the others: top-dose activity change, negative = inhibition, usual class: inhibitors; shares compounds with WRN helicase inh-1; 60% of 610 active; also: potency is read from the fitted curve at half-maximal effect; nearly all actives have a fitted effect of over 60% in size
* = called active by the depositor; i = inactive; ? = inconclusive; . = no result given; [ ] = another dose, or the depositor's remark. Unless noted, calls follow the shape of the dose curve; as a rule, active = well fitted curve in the direction sought with a large enough effect; inconclusive = small, poorly fitted or top-dose-only effect, or another doubt; inactive = no such curve, though single readings can be large; an effect the other way counts as inactive or inconclusive.

SMILES	Pol eta inh-1	POLI inh	Pol kappa inh-1	WRN helicase inh-1	POLB inh	PI5P4K alpha inh	Pol eta inh-2	WRN helicase inh-2	TO displacement	BLM helicase inh	others
CC(=O)C1=C(O)C(=O)N(Cc2ccccc2)C1c1ccc([N+](=O)[O-])cc1 (stereo unspecified)	.	.	.	.	39%	.	.	.	.	.
O=C(O)COc1ccccc1/C=C1\SC(=S)N(NC(=O)c2ccccc2O)C1=O	32µM*	7.1µM*	32µM*	?	.	?	?	?	-9%	-23%	Pol kappa inh-2=7.5*
CCOc1ccccc1NC(=O)Cn1nc2c3cc(F)ccc3n(Cc3cccc(C)c3)cc-2c1=O	-9%	-10%	10%	.	15%	.	.	.	.	.
Cc1cc(C)c(S(=O)(=O)Cc2ccccc2)c(Cl)n1	-12%	153%	-3%	6%	-9%	3	.	.	.	.
Cc1ccc(-c2csc(NC(=O)/C=C/c3ccco3)c2C(=O)O)cc1	28µM*	?	50µM*	40µM*	28µM*	-71*	?	?	-12%	?
O=C(c1ccccc1)N1CCc2cc(CNS(=O)(=O)c3ccccc3Cl)ccc21	-10%	14%	-11%[60.1 µM]	.	5%	.	.	.	.	.
CCOC(=O)C(C)Sc1nnc2cc(C)c3ccccc3n12 (stereo unspecified)	-18%	31%	-2%	.	?	.	.	.	.	.
O=C(COc1ccccc1-c1nc(-c2ccccc2)no1)Nc1ccccc1[N+](=O)[O-]	-7%	15%	-13%	.	2%	.	.	.	.	.
C/C(=N/NC(=O)c1cc2ccccc2cc1O)C1C(=O)c2ccccc2C1=O	14µM*	32µM*	?	45µM*	?	?	?	15µM*	3.4µM*	15µM*
C=CCn1c(SCC(=O)c2ccc(O)c(O)c2)nnc1-c1cccc(C)c1	16µM*	79µM*	45µM*	20µM*	.	-1	?	8.6µM*	-9%	?
Cc1ccc(S(=O)(=O)C(CNC(=O)Cc2ccc(Cl)cc2)c2cccs2)cc1 (stereo unspecified)	-14%	-6%	-24%[60.1 µM]	.	41%	.	.	.	.	.
O=C(O)CCCN1C(=O)/C(=C\c2ccco2)SC1=S	20µM*	7.1µM*	11µM*	?	20µM*	-27	48*	?	-8%	?	Pol kappa inh-2=42*
CCc1ccc(/C=C2/SC(=S)NC2=O)cc1	.	.	-2%[60.1 µM]	.	.	.	.	.	.	.
O=C(ONc1ccc(N=NC(=O)c2ccccc2O)cc1)c1ccccc1	50µM*	8%	-7%	?	9%	-58*	?	22µM*	27µM*	14µM*
COc1ccc(-n2nc(C(=O)Nc3ccc4c(c3)OCO4)c3c4ccccc4n(C)c3c2=O)cc1	-13%	-1%	4%	2%	0%	-2	.	.	.	.
COc1cc(/C=C2/C(=O)c3cccc([N+](=O)[O-])c3C2=O)c(Br)cc1O	25µM*	25µM*	-28%	4.2µM*	40µM*	-60*	48*	?	?	?
O=C1NN(c2ccccc2)C(=O)/C1=C\c1coc2ccc(O)cc2c1=O	?	?	?	?	?	-68*	?	-22%	-11%	?
COc1ccc(-c2nc3cc(C(C)C)ccc3o2)cc1NC(=O)c1ccc(C)c(Cl)c1	-14%	1%	7%	.	-1%	.	.	.	.	.
CCOC(=O)C1=C(O)/C(=C\c2ccc(CNC(=O)C(=O)Nc3ccccc3)o2)N=C1C	10µM*	18µM*	?	?	8.9µM*	-65*	48*	.	.	.	Pol kappa inh-2=53*
N#C/C(=C/c1ccc(N2CCCCC2)o1)C(=O)Nc1ccc2ccccc2c1	?	?	-14%	?	?	-3	.	?	i	22µM*
CCC(=O)c1ccc(CCCCCC(=O)O)s1	8.9µM*	?	?	?	35µM*	-3	38*	22µM*	3%	22µM*
Cc1ccc(-c2ccc(/C=C3\C(=O)ON=C3c3ccccc3)o2)c([N+](=O)[O-])c1	28µM*	32µM*	-36%	40µM*	29%	.	85*	22µM*	?	22µM*	Pol kappa inh-2=?
O=C(NCCc1ccc(Cl)cc1)c1ccc(CSCc2ccccc2Cl)o1	-24%	13%	-9%[60.1 µM]	.	5%	.	.	.	.	.
C=CCn1c2ccccc2c2nnc(SCC(N)=O)nc21	-12%	26%	-9%	-9%	58%	4	.	.	.	.
Clc1ccc(-c2nnc3sc(-c4ccco4)nn23)c(Cl)c1	.	.	.	.	-1%	.	.	.	.	.
SMILES	Pol eta inh-1	POLI inh	Pol kappa inh-1	WRN helicase inh-1	POLB inh	PI5P4K alpha inh	Pol eta inh-2	WRN helicase inh-2	TO displacement	BLM helicase inh	others
O=[N+]([O-])c1c(Nc2ccc(O)cc2)cc(Cl)c2nonc12	50µM*	3.5µM*	-5%	?	-16%	-24	?	?	34µM*	?
O=C(N/N=C/c1cccs1)c1ccccn1	-1%	27%	-3%	-2%	1%	.	.	.	.	.
O=C(Nc1nncs1)c1cc(-c2ccco2)nc2ccccc12	14µM*	?	?	32µM*	.	?	76*	?	-9%	?	Pol kappa inh-2=?
CCN(CC)c1ccc(/C=C2/C(=O)c3ccc(C(=O)O)cc3C2=O)cc1	3.5µM*	18µM*	79µM*	35µM*	?	-92*	38*	24µM*	96%	?	Pol kappa inh-2=7.5*
O=C(O)CCCNc1cc(N2CCN(C3CCCCC3)CC2)c2noc3c2c1C(=O)c1ccccc1-3	3%	?	?	.	20µM*	.	?	6.8µM*	422%	6.1µM*
O=C(CCN1C(=O)S/C(=C\c2ccccc2)C1=O)Nc1ccc(S(=O)(=O)Nc2nccs2)cc1	28µM*	?	-13%	?	?	-30	?	?	?	?
Cc1c(F)cccc1NC(=O)C1CCCN1S(=O)(=O)c1ccc(F)cc1 (stereo unspecified)	.	-8%	-11%	.	3%	.	.	.	.	.
COc1cc(NC(=O)CNC(=O)Cn2c(C)cc3ccccc3c2=O)cc(OC)c1OC	-14%	7%	2%	5%	0%	-2	.	.	.	.

Compound activity (PubChem)
